The target of experiment [1] is Ratio of Nucleoli Translocation and Cytoplasm, AR (gene 367) (UniProt P10275). The experiment can be described thus: UPITT_HCI_U2OS_AR_TIF2_Nucleoli_Cytoplasm_Ratio_Antagonist: University of Pittsburgh U2OS Androgen Receptor-Transcriptional Intermediary Factor 2 (AR-TIF2) Antagonism High Content Imaging Assay for Ratio of Nucleoli Translocation and Cytoplasm (AID 2283999; active = hit-call score of the fitted dose curve at least 0.9, where 1 is the maximum;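 note: antagonists lower the DHT-driven ratio of nucleolar to cytoplasmic red signal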). An outline of the steps: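 Human osteosarcoma U2OS line, AR fused to RFP, coactivator TIF2 fused to GFP. Cpds 20 uM final, 0.2% DMSO (screen); 0.195–50 uM final, 0.5% DMSO (CRC). Endpoint: nucleoli/cytoplasm red signal ratio, DHT as baseline, loss-of-signal antagonist mode.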
Chain of Ratio of Nucleoli Translocation and Cytoplasm, AR (gene 367) (P10275 whole entry, looked up, the tested form may be a part): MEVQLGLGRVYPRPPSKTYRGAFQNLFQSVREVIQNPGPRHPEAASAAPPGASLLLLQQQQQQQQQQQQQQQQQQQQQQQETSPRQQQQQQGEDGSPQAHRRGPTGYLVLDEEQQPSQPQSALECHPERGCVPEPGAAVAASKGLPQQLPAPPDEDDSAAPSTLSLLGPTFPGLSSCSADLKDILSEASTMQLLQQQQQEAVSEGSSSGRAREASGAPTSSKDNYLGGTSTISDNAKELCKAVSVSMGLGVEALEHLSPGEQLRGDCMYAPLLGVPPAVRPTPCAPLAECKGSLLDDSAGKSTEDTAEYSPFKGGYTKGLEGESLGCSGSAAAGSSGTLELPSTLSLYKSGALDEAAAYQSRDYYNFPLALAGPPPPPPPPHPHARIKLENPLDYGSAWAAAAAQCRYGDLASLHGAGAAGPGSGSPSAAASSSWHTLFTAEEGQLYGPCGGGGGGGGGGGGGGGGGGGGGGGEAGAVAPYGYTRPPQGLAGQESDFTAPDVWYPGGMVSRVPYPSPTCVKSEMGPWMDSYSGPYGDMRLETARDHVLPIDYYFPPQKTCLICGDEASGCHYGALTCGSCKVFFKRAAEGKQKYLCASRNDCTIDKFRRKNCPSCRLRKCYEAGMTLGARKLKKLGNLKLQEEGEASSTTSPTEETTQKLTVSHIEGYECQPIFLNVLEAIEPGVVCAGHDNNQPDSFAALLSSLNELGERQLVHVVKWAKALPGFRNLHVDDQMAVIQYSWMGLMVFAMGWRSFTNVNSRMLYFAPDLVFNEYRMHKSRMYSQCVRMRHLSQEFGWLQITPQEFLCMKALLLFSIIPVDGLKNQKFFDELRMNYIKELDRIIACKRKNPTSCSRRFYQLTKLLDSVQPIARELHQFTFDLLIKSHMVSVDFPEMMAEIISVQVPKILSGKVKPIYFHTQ

Experiment [2] shares this target. Nature of the experiment: UPITT_HCI_U2OS_AR_TIF2_Nucleoli_Cytoplasm_Ratio_Agonist: University of Pittsburgh U2OS Androgen Receptor-Transcriptional Intermediary Factor 2 (AR-TIF2) Agonism High Content Imaging Assay for Ratio of Nucleoli Translocation and Cytoplasm (AID 2284000; active = hit-call score of the fitted dose curve at least 0.9, where 1 is the maximum;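 note: hits raise the red nucleolar to cytoplasm ratio above vehicle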). An outline of the steps: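 U2OS cells expressing RFP-tagged human AR and GFP-tagged TIF2; high-content imaging ratio of nucleolar to cytoplasmic red fluorescence, fitted as gain of signal vs DMSO. Single point at 20 uM final (0.2% DMSO); concentration-response 0.195-50 uM final (0.5% DMSO).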

Experiment [3] is described as follows: CCTE_Harrill_HTTr_Viability_MCF7: CCTE's 6-hour Cell Viability Assessment for the High-Throughput Transcriptomics (HTTr) Platform, in MCF-7 cells cultured in DMEM + 10% fetal bovine serum, Harrill Lab (AID 2284010). The procedure, abridged:
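Cells were dosed with chemicals in an eight-point dilution series, imaged 6 hours later for propidium iodide uptake, and the endpoint was analyzed by bidirectional fitting against DMSO as negative control.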

Experiment [4] can be described thus: CCTE_Harrill_HTTr_Apoptosis_MCF7: CCTE's 6-hour Apoptosis Assessment for the High-Throughput Transcriptomics (HTTr) Platform, in MCF-7 cells cultured in DMEM + 10% fetal bovine serum, Harrill Lab (AID 2284011). The procedure, abridged: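 Apoptosis in MCF-7 cells grown in DMEM with 10% fetal bovine serum was scored after a six hour exposure by high content imaging of caspase-3/7 activation (CellEvent Caspase 3/7 Green), with DMSO serving as negative control and baseline.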

Experiment [5] in a line: CCTE_Shafer_MEA_acute_spike_number: CCTE's Neural Acute Assay for Total Number of Spikes, Shafer Lab (AID 2284008).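 For AC50: curve fitted for decrease in spike count so AC50 reflects inhibitors.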 The procedure, abridged:
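Using an adaptive detector set to 8x rms noise, spikes were counted in 40-min windows before and after compound addition (0.03-40 uM) to rat cortical networks at 37 C; the well-level change from baseline was analysed relative to DMSO.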

Experiment [6] in a line: CCTE_Shafer_MEA_acute_firing_rate_mean: CCTE's Neural Acute Assay for Mean Firing Rate, Shafer Lab (AID 2284009).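 Note: analyzed for loss of signal so actives lower firing rate relative to DMSO.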 The procedure, abridged:
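Rat primary cortical neurons on 48-well MEA plates, dosed at 0.03-40 uM on DIV 13 or 15; 40 min spontaneous activity recorded at 37 C before and after compound. Spike rate per electrode averaged per well, expressed as percent change from baseline.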

Experiment [7] in a line: CCTE_Shafer_MEA_acute_burst_duration_mean: CCTE's Neural Acute Assay for Mean Burst Duration, Shafer Lab (AID 2284014).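 Note: hits are decreases in mean burst duration relative to DMSO controls.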 An outline of the steps:
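Rat primary cortical neurons on 48-well MEA, treated at DIV 13 or 15 with 0.03-40 uM in at least 3 wells. Value is percent change in mean burst duration, comparing 40 min recordings at 37 C before and during exposure.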

A short description of experiment [8]: CCTE_Shafer_MEA_acute_per_burst_spike_number_mean: CCTE's Neural Acute Assay for Average Number of Spikes Per Burst, Shafer Lab (AID 2284015).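 Note: hits are decreases in mean spikes per burst versus baseline.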 The procedure, abridged: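 Primary rat cortical neurons on 48-well MEA plates, treated on DIV 13 or 15 at 0.03-40 uM. Spontaneous activity recorded 40 min before and 40 min after compound at 37 C; percent change in mean spikes per single-electrode burst per well, fitted in the loss direction versus DMSO.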

A short description of experiment [9]: CCTE_Shafer_MEA_acute_interburst_interval_mean: CCTE's Neural Acute Assay for Mean Interburst Interval, Shafer Lab (AID 2284016).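 Note: percent change of mean interburst interval versus each well's own pre-dose baseline; curves fitted for decrease in interburst interval relative to DMSO.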 The procedure, abridged: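 Primary rat cortical neurons on 16-electrode MEA wells were recorded 40 min at baseline on DIV 13 or 15, then 40 min after compound (0.03-40 uM), at 37 C. Value is percent change in mean interburst interval per well, DMSO as negative control.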

The nature of experiment [10]: CCTE_Harrill_HTTr_CellCount_MCF7: CCTE's Cell Proliferation Assessment for the High-Throughput Transcriptomics (HTTr) Platform, Harrill Lab (AID 2284012; active = hit-call score of the fitted dose curve at least 0.9, where 1 is the maximum;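 note: cells exposed to compound for six hours; intended direction is loss of nuclei count meaning fewer cells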). The procedure, abridged: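 Chemicals in eight-point dilution series are added to MCF-7 cells for six hours, nuclei are stained with Hoechst and imaged, and per-well nuclei counts are fitted in both directions relative to DMSO controls.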

Each structure is given as a SMILES string. Records with an inconclusive call do not appear. The source made the active and inactive calls. Rule for the calls, unless noted: active = hit-call score of the fitted dose curve at least 0.9, where 1 is the maximum; inactive = score below 0.9.

Turning to `O=Nc1ccc(Nc2ccccc2)cc1`, the AC50 in experiment [1] is 2510 nM (active). For the same compound, the result in experiment [2], in experiment [3] and in experiment [4] was inactive.
With `Nc1cc([N+](=O)[O-])ccc1O`, the AC50 in experiment [5] was 2980 nM (active); in experiment [8] it was 25100 nM (active). Besides, the outcome in [6], in experiment [7] and in [9] was inactive.
As to `COc1cc(C=O)ccc1OC(=O)C(C)C`, the result in [5], in [6], in experiment [3], in [10], in experiment [7] and in experiment [8] was inactive. The outcome in [9] was inactive.
Consider `O=C[C@@H](O)[C@H](O)[C@H](O)CO`, for which the result in experiment [1] and in experiment [2] was inactive.
For the compound `Cc1ccc(C(=O)c2cc(O)c(O)c([N+](=O)[O-])c2)cc1`, in [3], the result was inactive.
As to `CC(C)(COC(=O)c1ccccc1)COC(=O)c1ccccc1`, the outcome in experiment [5], in [6], in experiment [7], in experiment [8] and in experiment [9] was inactive.
Turning to `C[C@]12CC[C@H]3[C@@H](CCC4=CC(=O)CC[C@@]43C)[C@@H]1CC[C@@H]2C(=O)CO`, in [3], the result was inactive.
`BrC1CCC(Br)C(Br)CCC(Br)C(Br)CCC1Br` (stereo unspecified): the result in [1], in experiment [2], in [3] and in experiment [10] was inactive.
Consider `Cc1cc(C2(c3cc(C)c(O)cc3C)OS(=O)(=O)c3ccccc32)c(C)cc1O`, for which the compound was classed as inactive in experiment [5], in experiment [6], in experiment [3], in experiment [10], in experiment [7] and in experiment [8]. Besides, in experiment [9], the compound was classed as inactive.
In the case of `CCC(=O)OCc1ccccc1`, the outcome in [5], in [6], in [3], in experiment [10], in experiment [7] and in experiment [8] was inactive. In addition, in experiment [9], the compound was called inactive.
For the compound `S=C(S)NCCNC(=S)S`, in [3], the result was inactive.
For the compound `CC(=O)[C@H]1CC[C@H]2[C@@H]3CC=C4C[C@@H](O)CC[C@]4(C)[C@H]3CC[C@]12C`, the AC50 in experiment [5] was 7.9 nM (active); in experiment [6], 5.37 nM (active). Besides, the outcome in experiment [3], in experiment [7], in experiment [8] and in experiment [9] was inactive.
With `N#Cc1ccc(CC(=NNC(=O)Nc2ccc(OC(F)(F)F)cc2)c2cccc(C(F)(F)F)c2)cc1`, the outcome in experiment [3] was inactive.

By AC50 is commonly meant the concentration at which the activity in the assay is half-maximal.

Values taken from PubChem BioAssay (EPA / NIEHS).
